Results as given in the supplement of paper PMC6555819.

The sequences below were run on PXR homodimer (NR concentration 270 nM) (assay: PBM binding z-score (relative to random genomic background probes); higher = stronger binding; sequences stand for … in GC…GCGATTGACAGCGTAGAATGAAGG).
How it was run: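 Ligand-free nuclear receptor dimers were bound for 1 h to custom Agilent 4×180K protein-binding microarrays. Detection used antibodies against each partner (one per run). Binding z-scores rest on regression-normalized fluorescence, with random background probes as the reference.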

Sequence	PBM binding z-score
CCTTTCGGGTCAAGGTTATAGCACGGGTGGTACG	0.171
GGAACGAGGGCAAAGCTGATAGCATCTGTCGACG	-0.0388
TAGCCTAGGTCATTGGGGCAGTATAGTACGCATC	0.425
ATCTCTAGGTAAGAGTCAGTTCAGTGAAGAACGC	1.13
AGAATGAGGTTAAGATCAGGCAAACAGAATACAT	-0.00329
TTACGAAGGTGAAGGTCGTTGATCCCTCTGTAGA	-0.113
AGAATTAGGTTATTAAGATCAGGGAATTGCGGTC	0.468
GGAACGAGGGCATTCCAGTTGATAGCATGGCGAT	0.706
TCTTGTAGTTCAAAGGTTAAGAAAGCCGAAGCCT	0.443
AATACAGGGTCACTAGGCCAGCGTAGGTACGAAT	0.293
CCTACTGGGCCATCAGCTCATTGATATCAACGTT	-0.788
TAGCCTAGGTCATTCAGGGGCCAGTATTGAAAGC	-0.361
TCTTGTAGATCAAAGGTTAGGAAAGCCGAAGCCT	-0.482
GCGACTGAGGCATCAGCAGGTTACCATAACTTAA	-0.552
ACACCAAGGTGATCGTGAGGTCGTTGATACTAAC	1.07
TAGCCTAGGTCATGGGCCAGTCTACCACGCGAAC	-0.884
CGGCAAAGTTCAACTAAGGTAACGTAAAGCACGC	2.72
CGTCCAAGGTCAGAAAGGTCAGTGAATGCCGAGT	10.7
